Only some compounds are listed: those with a hit (about 5.4% of all), similar ones and a draw of the others.
MPTP block: mitochondrial permeability transition pore inhibitors, primary screen, biochemical, isolated mouse mitochondria, absorbance; Ca2+ swelling absorbance, 30 min; hit rate 1.4% among 360,000; inhibition, % at 10 µM; AID 602449, 2012;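 active means inhibition of 50% or more, scaled per plate between neutral and stimulator controls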
Mdm2 MdmX PPI: inhibitors of human Mdm2-MdmX association, primary screen, cell-based, luminescence, split luciferase, SaOS-2, uHTS; SaOS-2 split-luciferase Mdm2/MdmX complementation; hit rate 3% among 330,000; AID 485346, 2010; inhibition, % at 8 µM;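 active means inhibition of at least 50% at 8 µM in the primary screen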
Target sequence (O15151 whole entry, looked up): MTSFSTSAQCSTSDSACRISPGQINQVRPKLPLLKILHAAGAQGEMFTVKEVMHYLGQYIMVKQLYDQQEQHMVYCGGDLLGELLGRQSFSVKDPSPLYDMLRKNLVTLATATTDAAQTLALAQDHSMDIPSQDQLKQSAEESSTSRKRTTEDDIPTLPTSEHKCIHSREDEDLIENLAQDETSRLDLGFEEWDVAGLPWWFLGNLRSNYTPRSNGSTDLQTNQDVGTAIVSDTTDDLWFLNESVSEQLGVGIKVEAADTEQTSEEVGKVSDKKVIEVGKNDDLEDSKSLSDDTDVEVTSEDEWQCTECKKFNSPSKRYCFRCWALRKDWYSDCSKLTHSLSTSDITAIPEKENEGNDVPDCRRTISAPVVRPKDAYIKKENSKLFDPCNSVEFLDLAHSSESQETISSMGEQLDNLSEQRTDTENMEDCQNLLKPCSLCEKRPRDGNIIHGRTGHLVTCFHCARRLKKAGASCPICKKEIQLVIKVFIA
Target sequence (Q00987 whole entry, looked up): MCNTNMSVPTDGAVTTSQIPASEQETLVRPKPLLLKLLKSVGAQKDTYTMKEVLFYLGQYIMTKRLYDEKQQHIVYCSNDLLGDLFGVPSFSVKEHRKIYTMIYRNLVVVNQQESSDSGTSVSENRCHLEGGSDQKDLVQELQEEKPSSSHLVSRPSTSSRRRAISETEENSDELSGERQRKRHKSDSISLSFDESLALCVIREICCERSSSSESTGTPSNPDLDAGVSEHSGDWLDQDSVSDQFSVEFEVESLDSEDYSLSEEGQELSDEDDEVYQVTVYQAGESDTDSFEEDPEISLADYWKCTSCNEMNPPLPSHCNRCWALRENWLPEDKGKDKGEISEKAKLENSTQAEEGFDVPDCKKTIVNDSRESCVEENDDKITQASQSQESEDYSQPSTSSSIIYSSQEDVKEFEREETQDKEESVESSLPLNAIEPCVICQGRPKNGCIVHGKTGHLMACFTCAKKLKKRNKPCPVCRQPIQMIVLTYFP
CSC inhib: cancer stem cell viability inhibitors, primary screen, luminescence | cancer stem cell-like cells viability | inhibition, % at 7.5 µM | hit rate 1.1% among 300,000 | AID 2717, 2010; in the data active means inhibition above about 75%; inconclusive means no clear call, values can overlap the other calls; tested in HMLE shEcad cells
Calb FLC: C. albicans growth inhibition with fluconazole, primary screen, CaCi-2 strain, Alamar Blue fluorescence; growth inhibition, % (no concentration beside the values); hit rate 0.57% among 300,000; C. albicans CaCi-2 (fluconazole-resistant clinical isolate) + fluconazole, 48 h;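 active means growth inhibition above about 58% in most replicates, limit read from the data, passing the limit was not always enough; inconclusive means exactly half the replicates above a set limit; inactive means most replicates below a set limit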;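 further: all wells also contain fluconazole at 8 µg/ml as a sub-toxic cotreatment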
SKKanGAS inh: S. pyogenes SKKanGAS growth inhibitors in kanamycin, primary screen, streptokinase expression inhibitor project, SKKanGAS strain, BacTiter-Glo luminescence. hit rate 1.3% among 300,000. inhibition, % at 7.5 µM. 6 h;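 active means mean replicate score, as percent of positive control median, at least 50; inconclusive means mean below 50 but one replicate at or above 50; inactive means mean and every replicate below 50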;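 further: strain carries kanamycin resistance gene driven by streptokinase promoter and grows in 40 µg/ml kanamycin; loss of luminescence reflects streptokinase promoter inhibition or plain growth inhibition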
Beta apoptosis: inhibitors of cytokine-induced beta cell apoptosis, primary screen, luminescence; INS-1E cytokine-induced death, ATP luminescence, 48 h; percent of positive-control rescue, neutral wells zero; protection from apoptosis, % (test concentration not listed); hit rate 0.8% among 300,000; AID 435005, 2010;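 active means Every replicate reaches about 75%, or at least half do and their mean reaches it too, limit read from the data; inconclusive means At least half of replicates reach the limit but their mean does not; inactive means Under half of replicates reach the limit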;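 further: higher means more ATP so stronger rescue from cytokine killing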
Mdm2 MdmX conf: Mdm2-MdmX complex disruptors, retested hits, confirmation, luminescence, single concentration; shares compounds with Mdm2 MdmX PPI; Mdm2-MdmX binding, luminescent assay; inhibition, % at 8 µM; hit rate 55% among 10,000; in the data active means inhibition above about 40%
Full FLuc ctr: full-length luciferase signal inhibition, confirmation, counter-screen for Mdm2/MdmX interaction inhibitor project, cell-based, single concentration, SaOS-2 | SaOS-2 full-length luciferase counterscreen, luminescence | inhibition, % at 8 µM | shares compounds with Mdm2 MdmX PPI | AID 504607, 2011 | hit rate 77% among 6,200;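 active means mean inhibition at 8 µM reaching about 37%, which flags the compound as non-specific, limit read from the data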;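 further: p53-null SaOS-2 cells with luciferase driven by a doxycycline-inducible promoter; compound on cells about two nights before reading with doxycycline added after day one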
Each line names hits and unclear results; the compound was inactive in the other large screens (follow-up assays come after a bar, where shown); ! = not confirmed by another sample.

CN(C)c1ccnc2c[cH-]cc12.[Fe].c1ccc(-[c-]2[c-](-c3ccccc3)[c-](-c3ccccc3)[c-](-c3ccccc3)[c-]2-c2ccccc2)cc1 (configuration not stated)	Mdm2 MdmX PPI 98.4, SKKanGAS inh 86.0 | Mdm2 MdmX conf 77.5 | Full FLuc ctr 36.8!
O=C(NC(c1ccccc1)c1c(O)ccc2ccccc12)c1ccccc1Cl (configuration not stated)	none (no result: SKKanGAS inh)
CCC1(CC)NC(=O)N(CC(=O)OC(C)C(=O)Nc2ccc(S(N)(=O)=O)cc2)C1=O (configuration not stated)	none (no result: Mdm2 MdmX PPI, CSC inhib, Calb FLC, SKKanGAS inh, Beta apoptosis)
C=CCOc1ccc(CN(C)CC(O)COc2ccc(CCC(C)=O)cc2)cc1 (configuration not stated)	none
CC(C)c1ccc(OCC(=O)NNC(=S)NC(=O)c2ccco2)c(Br)c1	Mdm2 MdmX PPI 50, SKKanGAS inh 117 | Mdm2 MdmX conf 43 | Full FLuc ctr 71
Cn1c(=O)oc2cc(S(=O)(=O)N3CCC(C(=O)NCc4ccccc4Cl)CC3)ccc21	Mdm2 MdmX PPI 51.0 | Mdm2 MdmX conf inactive
COc1ccc(OCCn2c(NC(=O)c3ccco3)nc3ccccc32)cc1	Mdm2 MdmX PPI 57, SKKanGAS inh 62 | Mdm2 MdmX conf inactive
COc1cc2c3nnc(-c4ccc(F)cc4)c-3cn(Cc3cccc(C)c3)c2cc1OC	Mdm2 MdmX PPI 97 | Mdm2 MdmX conf 99 | Full FLuc ctr 87
COC(=O)CNC(=O)c1ccccc1C	none
COc1ccc(C(C(=O)NC2CCCC2)N(C(=O)c2snc(-c3ccc(F)cc3)c2N)c2ccc(F)cc2)cc1 (configuration not stated)	Mdm2 MdmX PPI 56.5 | Mdm2 MdmX conf inactive
CCOC(=O)C1C(c2ccccc2)C(C(=O)OCC)S(=O)(=O)C(CCN(CC)CC)S1(=O)=O (configuration not stated)	none
NS(=O)(=O)c1ccc(NC(=O)/C=C/c2cn(-c3ccccc3)nc2-c2cccc(Cl)c2)cc1	Mdm2 MdmX PPI 50 | Mdm2 MdmX conf inactive
C[C@@]12CCC=C[C@H]1[C@H](c1ccc3ccccc3c1/C=C/c1ccccc1)N(Cc1ccccc1)C2=O	Mdm2 MdmX PPI 65 | Mdm2 MdmX conf inactive
NS(=O)(=O)c1ccc(N/N=C/c2ccccc2C(=O)O)c([N+](=O)[O-])c1	none
N#C/C(=C/c1cn(CC(=O)O)c2ccccc12)C(=O)Nc1ccccc1	Mdm2 MdmX PPI 51 | Mdm2 MdmX conf inactive
O=C1c2ccccc2NC(c2ccccc2)N1Cc1ccccc1 (configuration not stated)	none
COc1cc2nc(Nc3ccc(C)c(C)c3)nc(N)c2cc1OC	Mdm2 MdmX PPI 87.5 | Mdm2 MdmX conf inactive
COc1ccc2[nH]c3c(c2c1)CCN1C(=O)C(CC(=O)NCCC2=CCCCC2)C[C@H](C(=O)N2CCCCC2)[C@@]31CCc1ccccc1 (some centres not stated)	Mdm2 MdmX PPI 88 (no result: CSC inhib, Calb FLC, SKKanGAS inh, Beta apoptosis) | Mdm2 MdmX conf inactive
O=C(N/N=C/c1ccc(O)cc1O)c1ccncc1	none
Cc1cccc(-n2c(C)cc(/C=C3\C(=N)N4N=C(CC(C)C)SC4=NC3=O)c2C)c1	none
CC(=O)NC12CC3CC(C1)CC(C(=O)Nc1c(C)n(C)n(-c4ccccc4)c1=O)(C3)C2	none (no result: CSC inhib, Beta apoptosis)
Cc1ccc(Cn2c(=N)c(C(=O)NC3CCCC3)cc3c(=O)n4ccccc4nc32)cc1	Mdm2 MdmX PPI 50.2 | Mdm2 MdmX conf inactive
CCCCS(=O)(=O)N1CCC(C(=O)Oc2ccc(Cl)cc2)CC1	none
CC(C)OCCCN(C)C1CCN(S(=O)(=O)c2ccc(-c3cc(C(F)(F)F)no3)s2)CC1	Mdm2 MdmX PPI 50 | Mdm2 MdmX conf inactive
COCCN(C(=O)CC1OC(=O)c2ccccc21)c1c(N)n(Cc2ccccc2)c(=O)[nH]c1=O (configuration not stated)	none (no result: CSC inhib, Calb FLC, SKKanGAS inh)
Cc1ccc(S(=O)(=O)N2CCN(CC(=O)N/N=C/C=C/c3ccccc3)CC2)cc1	none
CN1OC(c2ccccc2)=C(CO)C1c1ccccc1 (configuration not stated)	none
COc1cc(/C=C/C(=O)N2C(=O)c3cccc(N)c3C2=O)cc(OC)c1OC	Mdm2 MdmX PPI 71 (no result: CSC inhib) | Mdm2 MdmX conf 58 | Full FLuc ctr 79
COc1ccc2c(c1)C(=O)C(=O)N2CC1COc2ccccc2O1 (configuration not stated)	Mdm2 MdmX PPI 54 | Mdm2 MdmX conf inactive
CCN(CC)S(=O)(=O)c1ccc(-c2nnc(SCC(=O)N3CCc4ccccc43)o2)cc1	Mdm2 MdmX PPI 74.7 | Mdm2 MdmX conf inactive
O=C(c1ccccc1)C(c1ccccc1)c1ccccc1	none
Cc1cc(C)c2nc(Cl)c(CN(Cc3ccco3)C(=O)Nc3ccccc3C)cc2c1	Mdm2 MdmX PPI 63 | Mdm2 MdmX conf 53 | Full FLuc ctr 98
Cc1c(N=C2N=C(NC(=O)c3cccs3)c3ccccc32)c(=O)n(-c2ccccc2)n1C	Mdm2 MdmX PPI 77.6 | Mdm2 MdmX conf inactive
CCSc1nnc(NC(=O)c2nc(S(=O)(=O)Cc3ccc(F)cc3)ncc2Cl)s1	Mdm2 MdmX PPI 68.8, CSC inhib 102.8 | Mdm2 MdmX conf inactive
CCOc1ccccc1NC(=O)Cn1nnc(-c2ccc(OCC)c(OCC)c2)n1	Mdm2 MdmX PPI 88 (no result: CSC inhib, Beta apoptosis) | Mdm2 MdmX conf inactive
COc1cc(NS(=O)(=O)c2ccc(NC(=S)NC(=O)c3cccs3)cc2)nc(OC)n1	none
C=CCn1c(SCC(=O)NC(N)=O)nnc1-c1cc2c(s1)CCC(CC)C2 (configuration not stated)	none
Cc1cccc(NC(=O)c2nc[nH]c2C(=O)N[C@H](C)c2ccccc2)c1	Mdm2 MdmX PPI 57, CSC inhib inconclusive (no result: Calb FLC, SKKanGAS inh) | Mdm2 MdmX conf inactive | Full FLuc ctr 50
COC(=O)c1c[nH]n2c(=O)c(Cl)c(C)nc12	none
CCN(CC)CCSc1nc2ccccc2c(=S)n1-c1ccccc1	Mdm2 MdmX PPI 50.6 (no result: MPTP block) | Mdm2 MdmX conf inactive | Full FLuc ctr 93.8
Cc1cc(NC(c2cccnc2)c2ccc3cccnc3c2O)no1 (configuration not stated)	Mdm2 MdmX PPI 74, Beta apoptosis 104 (no result: CSC inhib) | Mdm2 MdmX conf 68 | Full FLuc ctr 40
Cc1cc(OCC(=O)N2CCN(c3ccccc3)CC2)c2c(C)c(C)c(=O)oc2c1	Mdm2 MdmX PPI 64 | Mdm2 MdmX conf 67 | Full FLuc ctr 87
Cc1ccc(C(=O)n2c(N)nc3ccccc32)cc1	Mdm2 MdmX PPI 52, SKKanGAS inh inconclusive | Mdm2 MdmX conf 44 | Full FLuc ctr 98
COc1cc(-c2c(NC(=O)c3ccco3)oc3ccc(Cl)cc3c2=O)cc(OC)c1OC	none (no result: Mdm2 MdmX PPI, CSC inhib, Calb FLC, SKKanGAS inh, Beta apoptosis)
CC1CCC2C(=O)N(c3cccc(C(=O)Nc4ccccc4Cl)c3)C(=O)C2C1 (configuration not stated)	none

Source: PubChem (several laboratories)
